{
  "source": "PubChem BioAssay AID504454",
  "about": "(NMMLSC, 2011)",
  "note": "The campaign covered roughly 340,000 compounds. About 1,400 (0.41%) were called active.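 How the source made its calls: active means response above a set limit, near 3 SD of response in nonfluorescent compounds (cut at about 42% in these data); inactive means the rest.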 The full list was thinned out, with actives kept by preference.",
  "data": [
    {"target": "Beta-2 adrenergic receptor (Homo sapiens) (UniProt P07550)", "sequence (P07550 whole entry, looked up)": "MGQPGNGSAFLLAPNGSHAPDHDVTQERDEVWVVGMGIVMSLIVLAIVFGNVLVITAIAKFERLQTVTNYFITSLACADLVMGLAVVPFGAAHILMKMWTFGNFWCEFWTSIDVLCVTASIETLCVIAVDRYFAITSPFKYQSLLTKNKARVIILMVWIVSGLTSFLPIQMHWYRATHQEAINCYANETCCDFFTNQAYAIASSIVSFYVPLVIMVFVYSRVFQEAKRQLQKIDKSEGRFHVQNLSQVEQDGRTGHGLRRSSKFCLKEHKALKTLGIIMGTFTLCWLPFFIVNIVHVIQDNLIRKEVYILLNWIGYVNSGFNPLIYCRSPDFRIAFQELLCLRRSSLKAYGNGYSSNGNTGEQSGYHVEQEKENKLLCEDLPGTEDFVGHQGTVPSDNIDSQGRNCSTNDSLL", "test": "agonist-induced loss of surface beta2AR – cell-based, FAP fluorogen, flow cytometry, primary screen (AID 504454)", "details": "Am2.2-beta2AR cells, FAP receptor internalization, hits give high values, concentration not given here", "values": [
      {"compound": "COc1ccc(N2C(=O)/C(=C/c3ccco3)C(=O)NC2=S)cc1", "response": "11.6% (inactive)"},
      {"compound": "CCc1ccc(OCC(=O)N2CCN(CC(=O)Nc3ccccc3Cl)CC2)cc1", "response": "1.84% (inactive)"},
      {"compound": "Cc1c(Oc2cc(NN3CCCCC3)c([N+](=O)[O-])cc2[N+](=O)[O-])cccc1[N+](=O)[O-]", "response": "-2.15% (inactive)"},
      {"compound": "CCC(=O)CC(c1ccc([N+](=O)[O-])cc1)c1c(O)c2ccccc2oc1=O", "note": "(stereo not given)", "response": "8.6% (inactive)"},
      {"compound": "O=C1NC(=O)N(Cc2ccco2)C(=O)/C1=C\\c1ccc(-c2ccc(F)cc2)o1", "response": "47.3% (active)"},
      {"compound": "Cc1ccc(N2C(=O)NC(=O)C(CCc3ccncc3)(Cc3cccc(Cl)c3Cl)C2=O)cc1", "note": "(stereo not given)", "response": "-11.4% (inactive)"},
      {"compound": "CCN(N=Nc1nonc1OC)c1nonc1OC", "response": "-1.92% (inactive)"},
      {"compound": "NC(=O)Nc1cccc(C(F)(F)F)c1", "response": "-1.13% (inactive)"},
      {"compound": "CCCC(C)n1[nH]c(=O)c2c1NC(=O)CSC2c1ccc(OC)c(OC)c1", "note": "(stereo not given)", "response": "-2.18% (inactive)"},
      {"compound": "O=C1NC(=O)N(CCc2ccc(F)cc2)C(=O)/C1=C/C=C/c1ccccc1", "response": "18.2% (inactive)"},
      {"compound": "C[C@]12CCC3C(CC[C@H]4[C@H](O)[C@H](O)CC[C@]34C)C1CCC2=O", "note": "(stereo not given in full)", "response": "0.88% (inactive)"},
      {"compound": "COc1ccc(C(=O)CC2C(=O)N(C)C(=O)N(C)C2=O)cc1", "response": "8.45% (inactive)"},
      {"compound": "CCC(=O)c1ccc(OCC(=O)N2CCN(CC(=O)Nc3ccc(C)cc3)CC2)cc1", "response": "80.6% (active)"},
      {"compound": "O=C(N/N=C/c1c(O)n(C2CC2)c(=S)[nH]c1=O)c1ccccc1Cl", "response": "-2.3% (inactive)"},
      {"compound": "Cc1ccc2c(c1)C1CN(C)CCC1N2C(=O)Cn1nnc(-c2ccccc2F)n1", "note": "(stereo not given)", "response": "3.52% (inactive)"},
      {"compound": "O=C1NC(=O)C(CCc2ccccn2)(Cc2cccc(Cl)c2Cl)C(=O)N1c1ccc(Br)cc1", "note": "(stereo not given)", "response": "51.1% (active)"},
      {"compound": "O=C(N/N=C/c1c(O)n(Cc2ccccc2)c(=O)[nH]c1=O)c1ccccc1", "response": "-4.99% (inactive)"},
      {"compound": "CN1CCC[C@@H]1CCO[C@](C)(c1ccccc1)c1ccc(Cl)cc1", "response": "7.46% (inactive)"},
      {"compound": "Cc1ccc(C(C)C)c(OCC(=O)N2CCN(CC(=O)N3CCOCC3)CC2)c1", "response": "1.49% (inactive)"},
      {"compound": "O=C(N/N=C/c1c(O)n(C2CC2)c(=S)[nH]c1=O)c1ccccc1", "response": "88.2% (active)"}
    ]}
  ]
}
